# Bioassay records as filed in PubChem.
# HCMV antiviral: inhibitors of human cytomegalovirus | HFF cells, HCMV-luciferase reporter, 72 h; hits give low values | activity change, negative = inhibition, % at 57.5 µM | hit rate 4.5% among 410,000; in the data active = activity change below about -60%; inconclusive = no clear call, values can overlap the other calls; inactive = above about -39%
#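 Inhibition of viral replication was scored as loss of reporter luminescence in HFFs infected with HCMV-luciferase (MOI 1 PFU/cell) for 72 h; compounds tested at 2 doses, normalized to buffer and Salinomycin controls.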
# Vaccinia mCherry: inhibitors of vaccinia virus infection (mCherry reporter signal) | Vaccinia virus mCherry reporter infection, fluorescence | Potency, µM (series often up to 36.5 µM), inactives show at the top dose activity change, negative = inhibition, most hits filed as inhibitors | hit rate 0.63% among 310,000; calls by dose curve; tested in A549 cells; also: potency is read from the fitted curve at half-maximal effect; nearly all actives have a fitted effect of over 35% in size
# Marburg entry inh: Marburg virus entry inhibition; AID 540276; hit rate 1.8% among 300,000; Marburg virus pseudotyped entry inhibition, cell reporter; Potency, µM (doses to about 37.8 µM), without a hit: at the highest dose activity change, negative = inhibition, hits mostly inhibitors; calls by dose curve; tested in HEK293 cells; also: potency is read from the fitted curve at half-maximal effect
# LASV entry inh: blocks Lassa virus binding to or entry into cells; hit rate 1.2% among 300,000; AID 540256; Potency, µM (titrated, usually from 37.9 µM), for the others: top-dose activity change, negative = inhibition, hits mostly inhibitors; Lassa virus pseudotype entry inhibition, cell reporter; calls by dose curve; tested in HEK293 cells; also: potency is read from the fitted curve at half-maximal effect; nearly all actives have a fitted effect of over 50% in size
# FMDV inh: foot and mouth disease virus antiviral activity | FMDV antiviral cell-based qHTS | Potency, µM (doses to about 57.9 µM), for inactives: at the highest dose activity change, negative = inhibition, actives largely listed as inhibitors | hit rate 1.2% among 410,000 | AID 1159524; calls by dose curve; tested in HEK293T cells; also: read-out not given here; potency is read from the fitted curve at half-maximal effect; nearly all actives have a fitted effect of over 45% in size
# VACV Venus inh: vaccinia inhibition (Venus reporter); hit rate 0.46% among 330,000; Vaccinia virus Venus reporter expression, fluorescence; AID 720580; Potency, µM (top dose mostly 36.5 µM), without a hit: at the highest dose activity change, negative = inhibition, usual class: inhibitors; calls by dose curve; tested in A549 cells; also: potency is read from the fitted curve at half-maximal effect; nearly all actives have a fitted effect of over 30% in size
# Starred values were filed as active, the others as inactive; i = inactive; ? = inconclusive; . = not tested or not shown; + = active, no number; ! = a repeat was not active; [ ] = another dose, or the depositor's remark. Compounds with a hit are over-represented: about 6.5% of the library has one in this group of screens. % is scaled to controls: 0 for no effect and ±100 for the full control effect.
SMILES,HCMV antiviral,Vaccinia mCherry,Marburg entry inh,LASV entry inh,FMDV inh,VACV Venus inh
COc1ccc(-n2ncc3c(N(C)C4CCCCC4)ncnc32)cc1,-88*,?,.,.,10µM*,-22%
COC(=O)c1cccc(-c2ccc(C(c3c(C)[nH][nH]c3=O)c3c(C)[nH][nH]c3=O)o2)c1,-13,1%,-5%[46.1 µM],-13%,?,-3%
Cc1ccc(NS(=O)(=O)c2cc(NC(=O)c3ccc4c(c3)NC(=O)CS4)ccc2C)c(C)c1,?,i,10µM*,?,?,-12%
N=c1sccn1CC(=O)Nc1ccc(S(=O)(=O)N2CCOCC2)cc1,-63*,?,0%,-6%,-2%,-27%
CC[C@H]1Nc2ccc(NC(=O)OC(C)(C)C)cc2[C@@H](NC(=O)OCc2ccccc2)[C@@H]1C,31,.,.,.,.,.
CC(=O)N1CCN(c2ccc(NC(=O)c3ccc([N+](=O)[O-])o3)cc2Cl)CC1,-98*,?,?,?,30%,?
CC(C)CNc1ncnc2c1ncn2[C@H]1CN(Cc2ccncc2)C[C@@H](CO)O1,-35,26%,.,.,-13%,5%
COC(=O)C1=C(C)N(Cc2ccc(C(F)(F)F)cc2)C(=NCc2ccccc2)NC1c1cccc(C(F)(F)F)c1 (stereo not given),-101*,.,.,.,.,.
COc1ccc(C(C(=O)NCC2CCCO2)N(Cc2cccs2)C(=O)c2snc(C(N)=O)c2N)cc1 (stereo not given),-101*,1%,3.2µM*,?,-10%,24%
Cc1ccnc2ccc(I)cc12,.,-20%,.,.,.,-9%
CCC(=O)Nc1ccc(Cl)c(-c2nc3ccccc3[nH]2)c1,-16,0%,-2%[46.1 µM],6%[46.1 µM],-22%,-23%
CCOC(=O)CN(c1ccccn1)S(=O)(=O)c1ccccc1,54,-18%,24%,18%,13%,-10%
NC(=O)c1ccc(N2CCCCCC2)c([N+](=O)[O-])c1,-60*,i,12%[46.1 µM],?,-9%,-12%
CSc1nc(C(=O)N2CCOc3ccc(CN4CCN(Cc5ccccn5)CC4)cc3C2)cs1,.,-11%,.,.,40%,1%
COc1ccc(C(=O)Nn2c(SCC(=O)N3CCC(C)CC3)nc3ccccc3c2=O)cc1,-62*,.,1.6µM*,8.2µM*,11µM*,.
Cc1nnc(-c2cccc(Br)c2)c2cn(-c3ccc(Br)cc3)nc12,-73*,-7%,?,?,?,?
Cc1ccc([N+](=O)[O-])c2cccnc12,-4,.,-3%,1%,-6%,.
CCC(CC)C(C(=O)NC1CCCCC1)N1C(=O)C(=O)c2ccccc21 (stereo not given),3,.,.,.,.,.
Cc1cccc(Nc2nc(OCC#N)nc(N(C)C)n2)c1,38,-20%,-14%[46.1 µM],22%[46.1 µM],0%,-17%
C/C=C/c1ccc(OCCCCN2C(=O)NC(C)(C)C2=O)c(OC)c1,-29,-4%,?,18µM*,-13%,-27%
Cc1ccc(NC(=O)Cc2ccccc2Cl)cc1S(=O)(=O)N(C)C,-35,?,?,?,-17%,-22%
CCCOc1ccc(-c2nonc2NC(=O)c2cc(OC)c(OC)c(OC)c2)cc1OCCC,-76*,-4%,-19%[46.1 µM],-20%[46.1 µM],14%,-19%
CC(=O)Nc1ccc(S(=O)(=O)N2CCc3c(Cl)cccc3C2)cc1,-67*,-44%,.,.,-3%,-26%
CCOc1ccc(/C=C/c2nc(C#N)c(NC(C)CC)o2)cc1 (stereo not given),-36,-21%,1%[46.1 µM],1%[46.1 µM],1%,-17%
Cc1nc(-c2ccc(S(=O)(=O)Nc3ccc(OC(F)(F)F)cc3)cc2)co1,-15,-2%,.,-3%[46.1 µM],-6%,-1%
SMILES,HCMV antiviral,Vaccinia mCherry,Marburg entry inh,LASV entry inh,FMDV inh,VACV Venus inh
COc1ccc(Nc2cc(C(=O)NCCCN3CCN(c4ccc(OC)cc4)CC3)c3ccccc3n2)cc1,-75*,?,.,?,40µM*,?
O=C(NCc1cccnc1)c1cccc(Cl)c1,-61*,.,0%,-8%,-1%,-22%
Cc1cccc(CN2CCc3c(OCC(=O)N4CCCc5ccccc54)cccc3C2=O)c1,-20,?,?,4.5µM*,?,?
COc1ccc(Nc2nc(N)nc(CCl)n2)cc1,-98*,.,.,.,45%,.
CCOc1ccc(/C=C/c2ccnc3ccccc23)cc1OCC,.,-17%,.,.,.,-14%
O=C(c1cc(C2CC2)nc2ccccc12)N1N=C(C(F)F)CC1(O)C(F)F (stereo not given),-15,.,-3%,-13%,-15%,.
COc1ccc(-c2noc(CCCC(=O)NC3CCCCC3)n2)cc1,-72*,-18%,?,-30%[46.1 µM],-22%,7%
CN1CCc2c(c3ccccc3n2Cc2ccccc2)C1,-38,28µM*!,.,.,-8%,13µM*!
Clc1cccc(-c2nnc(SCc3nc4ccccc4[nH]3)n2Cc2ccco2)c1,?,.,0%,-12%,-23%,.
Cc1ncc(CO)c(/C=N/NC(=O)c2cc3c(s2)CCCC3)c1O,-66*,.,?,?,-6%,.
N#Cc1ccc(NC(=O)N[C@H]2CC[C@@]34CCCN3C(=O)CCC[C@H]4C2Cc2ccccc2)cc1 (stereo not given in full),1,.,.,.,.,.
COc1cc(C2c3cc4c(cc3C3OC(=O)C2C3CO)OCO4)cc(OC)c1OC (stereo not given),-76*,-8%,.,.,-5%,?
CCCCCCCn1ccc(=N)cc1,-91*,.,?,?,?,?
CCCN(CCC)C(=O)Cn1ccc(=N)c2c1CCCC2,.,.,-3%,.,.,.
c1csc(CNc2ncnc3ccc(-c4ccoc4)cc23)c1,-92*,.,.,.,-29%,.
CC(C)c1ccc(CNc2n[nH]c(-c3ccco3)n2)cc1,99,-10%,6%[46.1 µM],8%[46.1 µM],36%,-5%
Cc1ccc(S(=O)(=O)N(C)c2c(C)ccc(S(=O)(=O)N3CCN(C=O)CC3)c2C)cc1,-90*,-5%,-21%,3%,-4%,-16%
Cn1cnc(C(=O)NCc2ccc(CNC(=O)OC(C)(C)C)cc2)c1C(=O)NCc1ccc(CNC(=O)OC(C)(C)C)cc1,?,?,.,.,16µM*,?
Cc1cccc(C(=O)Nc2sc3c(c2C(=O)N2CCCCC2)CCC(C)C3)c1 (stereo not given),-4,-14%,-10%[46.1 µM],5%[46.1 µM],-8%,-11%
Cc1ccccc1-c1nc(-c2ccc(NC(=O)c3ccc4c(c3)OCO4)cc2)no1,-79*,.,?,?,11%,.
O=C(NCCc1ccc(Cl)cc1)c1ccc(CS(=O)(=O)Cc2ccccc2F)o1,-37,-21%,.,?,40µM*,-10%
COc1cc(OC)c(OC)cc1/C=C/c1cc(C(F)(F)F)[nH]c(=O)n1,?,-3%,?,-7%[46.1 µM],?,-7%
COc1ccccc1NC(=O)c1sc2nc3c(cc2c1N)CN(Cc1ccccc1)CC3,0,-8%[7.34 µM],6%[46.1 µM],5%[46.1 µM],?,-7%[7.34 µM]
Cc1ccc(NC(=O)C[n+]2cc(-c3ccccc3)n3c2CCC3)c(C)c1,?,14%,-9%[46.1 µM],0%[46.1 µM],-5%,0%
